Most compounds without a hit are left out; they make up all but 0.41% or so of the library.
N370S GC = qHTS Assay for Inhibitors and Activators of N370S glucocerebrosidase as a Potential Chaperone Treatment of Gaucher Disease | Lysosomal acid glucosylceramidase (Homo sapiens), P04062 | N370S GC spleen homogenate, 4MU-glucoside fluorescence | Potency, µM (highest dose often 59.4 µM), for inactives: at the top dose activity change, negative = inhibition, usual class: inhibitors | hit rate 0.092% among 330,000 | AID 2101, 2009;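 note: potency is the fitted concentration of half-maximal effect; 0% = full enzyme activity and -100% = no enzyme basal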
GLA inh pH 4.5 = qHTS Assay for Inhibitors of Human alpha-Galactosidase at pH 4.5; Alpha-galactosidase A (Homo sapiens), P06280; purified enzyme, 4-MU-alpha-Gal fluorescence, pH 4.5; activity change, negative = inhibition, % at 105 µM; 230,000 tested, under 10 active; AID 1467, 2008;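 note: 0% = full activity with enzyme and -100% = basal without enzyme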
GAA inh = qHTS Assay for Inhibitors of Human alpha-Glucosidase as a Potential Chaperone Treatment of Pompe Disease; Lysosomal alpha-glucosidase (Homo sapiens), P10253; purified human GAA, 4-MU-alpha-glucoside fluorescence; Potency, µM (highest dose often 76.9 µM), for inactives: top-dose activity change, negative = inhibition, most hits filed as inhibitors; hit rate 0.005% among 200,000; AID 1466, 2008;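 note: potency is the fitted concentration of half-maximal effect; plate controls were uninhibited enzyme wells for no effect and no-enzyme background for full effect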
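Endpoint fluorogenic read: 20 min room-temperature reaction of 4 nM human alpha-glucosidase with 400 uM 4-methylumbelliferyl-alpha-D-pyranoside, pH 5.0, quenched with 1M NaOH/1M glycine pH 10. AC50 from Hill modeling.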
GLA spleen mod = qHTS Assay for Inhibitors and Activators of Human alpha-Galactosidase From Spleen Homogenate; human spleen homogenate, 4MU-alpha-Gal fluorescence, 40 min; hit rate 0.008% among 240,000; AID 2107, 2009; Potency, µM (top dose mostly 80 µM), without a hit: at the top dose activity change, negative = inhibition, hits mostly inhibitors;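 note: potency is the fitted concentration of half-maximal effect; 0% = enzyme with vehicle and -100% = no enzyme basal signal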
Target sequence (P06280 32-429 limits assumed): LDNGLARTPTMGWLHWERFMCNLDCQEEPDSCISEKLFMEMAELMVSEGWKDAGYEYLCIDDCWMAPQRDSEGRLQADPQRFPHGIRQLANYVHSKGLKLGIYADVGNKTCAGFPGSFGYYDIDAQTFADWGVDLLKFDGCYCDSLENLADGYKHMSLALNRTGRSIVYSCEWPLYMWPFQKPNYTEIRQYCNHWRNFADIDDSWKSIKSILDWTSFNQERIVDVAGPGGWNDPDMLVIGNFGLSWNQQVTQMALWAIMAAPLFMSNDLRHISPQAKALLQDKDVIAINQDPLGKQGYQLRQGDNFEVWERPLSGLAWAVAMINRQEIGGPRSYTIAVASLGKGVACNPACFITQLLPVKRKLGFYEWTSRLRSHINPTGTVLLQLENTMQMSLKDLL
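qHTS titration in buffer at pH 5.0. Alpha-galactosidase activity in spleen homogenate was measured via 4-methylumbelliferone release from 1 mM fluorogenic substrate after 40 min at 37C and a pH 10 stop. AC50 came from Hill fits of control-normalized data.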
GAA glycogen mod = qHTS Assay for Inhibitors and Activators of Human alpha-Glucosidase Cleavage of Glycogen; hit rate 0.38% among 300,000; Potency, µM (top dose mostly 76.4 µM), for inactives: at the top dose activity change, negative = inhibition, actives largely listed as inhibitors; recombinant GAA, glycogen substrate, Amplex Red glucose oxidase fluorescence; Lysosomal alpha-glucosidase (Homo sapiens), P10253;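 note: potency is the fitted concentration of half-maximal effect; 0% = full enzyme reaction and -100% = no-enzyme basal signal; the screen sought inhibitors and activators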
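Recombinant human enzyme (4 nM); glycogen substrate; 37 C, 40 min, pH 5.0. Readout: coupled glucose oxidase/Amplex Red fluorescence.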
GAA spleen mod = qHTS Assay for Inhibitors and Activators of Human alpha-Glucosidase From Spleen Homogenate; Lysosomal alpha-glucosidase (Homo sapiens), P10253; human spleen homogenate, 4-MU-alpha-glucoside fluorescence; Potency, µM (top dose mostly 79.9 µM), for inactives: at the highest dose activity change, negative = inhibition, actives largely listed as inhibitors; hit rate 0.006% among 240,000; AID 2112, 2009;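 note: potency is the fitted concentration of half-maximal effect; 0% = enzyme with vehicle and -100% = no enzyme basal signal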
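Enzyme source: human spleen homogenate, 1 ug/well. Buffer 50 mM citric acid/K phosphate pH 5.0, 0.01% Tween-20. 4-MU-alpha-glucoside 1 mM; 37 C x 40 min; NaOH/glycine stop; fluorescence.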
Starred values were filed as active, the others as inactive; ? = inconclusive; . = not tested or not shown; [ ] = dose if it differs, or a comment. Calls come from the whole dose curve; as a rule, active = well fitted curve in the direction sought with a large enough effect; inconclusive = small, poorly fitted or top-dose-only effect, or another doubt; inactive = no such curve, though single readings can be large; an effect the other way counts as inactive or inconclusive.

SMILES	N370S GC	GLA inh pH 4.5	GAA inh	GLA spleen mod	GAA glycogen mod	GAA spleen mod
C=C1c2cccc(C(F)(F)F)c2O[C@H](C(=O)OCC)[C@@H]1CCC(C)C	0%[89.1 µM]	-14	.	-2%[119 µM]	.	-4%[119 µM]
Cc1cc(C(C#N)c2ccccc2)n2ncnc2n1 (stereo unspecified)	1%	2	?	8%	25µM*	2%
O=C(/C=C/Nc1ccccc1O)c1ccco1	-7%	-9	.	-5%	16µM*	-1%
CCc1ccccc1N(CC(=O)NC1CCCCC1)C(=O)CCCC(=O)Nc1ccccn1	0%	.	.	.	0%	.
Cc1cc(NS(=O)(=O)c2ccccc2)cc(Cl)c1O	1%[2.35 µM]	0	-11%	3%	20µM*	-2%
CC(C)C/C(O)=C/c1nc2cc(Cl)ccc2oc1=O	2%	2	0%	-8%	?	-6%
Nc1n[nH]c(-c2ccc(Br)cc2)c1Cl	-20%	0	?	0%	13µM*	?
Cc1oc2c(O)c(O)ccc2c(=O)c1-c1ccc(Cl)cc1	-9%	.	.	.	7.1µM*	.
O=C(CCc1nnc2n(Cc3ccc(Cl)cc3)c(=O)c3ccccc3n12)N1CCN(c2ccccn2)CC1	-4%	.	.	.	.	.
CC#CCN1c2ccccc2[C@]23C[C@@H](C(=O)OC)N(S(=O)(=O)c4ccc5c(c4)OCCN5C)C2=NC(C(=O)OC)=C(C(=O)OC)[C@H]13	12%[12.8 µM]	-4	.	-1%[17.5 µM]	.	-10%[17.4 µM]
Cc1ccc(-c2nnc(Nc3ccc(O)cc3)c3ccccc23)cc1S(=O)(=O)N1CCN(C)CC1	.	.	.	.	16µM*	.
Oc1ccc(N2CCN(C(c3cccnc3)c3nnnn3Cc3ccccc3)CC2)cc1 (stereo unspecified)	?	-5	1%	6%	16µM*	3%
Cc1ccc(C)c(NNC(N)=S)c1	2%	-3	-6%	-1%	9.9µM*	-4%
CCOC(=O)c1c(NC(=O)c2cc(-c3ccccc3OC)on2)sc(C)c1C	.	.	.	.	1%[76.3 µM]	.
Cc1ccc(C)c(C(=O)NC(C)CCc2ccccc2)c1 (stereo unspecified)	16%	7	-2%	0%	-1%	-2%
O=C1C2Sc3[nH]c(=O)sc3C(c3ccccc3)C2C(=O)N1c1ccc(Cl)cc1 (stereo unspecified)	9%	3	2%	2%	28µM*	-2%
Cc1c(N=Cc2ccccn2)c(=O)n(-c2ccccc2)n1C	5%	3	-6%	-4%	13µM*	-12%
CCOc1ccc(Nc2nc(Cc3nnc(SCC(=O)NC4CCCCC4)n3C)cs2)cc1	-3%	11	0%	7%	?	-5%
Cc1ccc(-c2nc3ncccn3c2NC(=O)C2CC2)cc1	0%	-20	6%	7%	-4%	0%
O=C(NCC1CCCO1)NC1(C(F)(F)F)Oc2ccccc2O1 (stereo unspecified)	12%	8	-2%	2%	-19%	-2%
Cc1cc(C)nc(SCC(=O)Nc2ccc(S(=O)(=O)Nc3ncccn3)cc2)n1	13%	-1	8%	-13%	3.5µM*	-6%
CC(=O)C1=C(c2ccccc2)NC(=O)NC1c1ccc(O)c(O)c1 (stereo unspecified)	0%	-12	11%	-6%	?	0%
CCOC(=O)C1=C(c2ccccc2)NC(N)=NC1c1ccc(OCc2ccc(Cl)cc2)c(OC)c1 (stereo unspecified)	22µM*	-14	.	-17%	-5%	2%
COc1cccc(/C=N/n2nnnc2N)c1	17%	6	.	-8%	5%	-1%
COc1ccc2[nH]cc(CCNc3nc(-c4ccoc4)nc4ccccc34)c2c1	16µM*	-10	.	1%	.	-12%
SMILES	N370S GC	GLA inh pH 4.5	GAA inh	GLA spleen mod	GAA glycogen mod	GAA spleen mod
CNc1ncnc2ccc(-c3cccc(OC)c3)cc12	8.9µM*	.	.	-29%	.	-3%
CC(=O)NC(=S)Nc1ccc(NC(=S)NC(=O)c2cccs2)cc1	8%	.	.	.	-6%[76.3 µM]	.
COc1ccc(-c2nc3ccc(C)cn3c2Nc2ccc3c(c2)OCO3)cc1	.	.	.	.	18µM*	.
O=C1NN(c2ccccc2)C(=O)/C1=C\c1cccc(OC(=O)c2cccs2)c1	.	-2	-1%	5%	20µM*	-10%
COc1ccccc1NC(=O)CN(c1cc(C)cc(C)c1)S(=O)(=O)c1c(C)[nH]c(=O)[nH]c1=O	.	.	.	.	-11%[76.3 µM]	.
Cc1cc(O)c(C(C)C)cc1NS(=O)(=O)c1ccccc1	4%	-2	-4%	-3%	9.9µM*	-3%
COc1ccc(S(=O)(=O)Nc2cc(S(=O)(=O)c3ccccc3)c(O)cc2C)cc1	5%	.	.	.	1%	.
CC(C)(C)NC(=O)C(c1ccncc1)N(Cc1cccs1)C(=O)Cn1nnc(-c2cccs2)n1 (stereo unspecified)	3%	-2	-7%	1%	28µM*	-4%
COc1ccc(N2Nc3n[nH]c(N)c3N2)cc1	-24%	-6	-11%	-7%	25µM*	?
Cc1cc(C)cc(N(CC(=O)Nc2ccc(C)cc2Cl)S(=O)(=O)c2c(C)[nH]c(=O)[nH]c2=O)c1	0.25µM*	.	.	.	12%[76.3 µM]	.
CC(C)(C)c1ccc(S(=O)(=O)NC(Cc2ccccc2)C(=O)O)cc1 (stereo unspecified)	-2%	2	-11%	-1%	5%	-6%
CSc1ccc(-c2nc3cccc(C)n3c2Nc2ccc(Cl)cc2)cc1	.	.	.	.	5.6µM*	.

Bioassay records from PubChem.
